Drawing on PubChem BioAssay (NCATS), this text covers Z-AUC, activity, negative = inhibition and Potency for eight compounds.

A short description of assay [1]: qHTS drug screen for cell cycle checkpoint inhibitors in PARPi-resistant BRCA-mutant ovarian cancer cell lines. (AID 1963452; calls by dose curve). The conditions noted are these: PEO1/OlaR viability, CellTiter-Glo luminescence, 96 h, stronger effect = lower value. The essentials: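 PEO1, PEO4 and PEO1/OlaR ovarian cancer cells, 600 per well, exposed 96 h at 37C to a dilution series. Viability read by CellTiter-Glo luminescence, normalized to DMSO and empty wells; activity summarized as Z-AUC.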

Assay [2] can be described thus: qHTS profiling for inhibitors of Plasmodium falciparum proliferation (AID 504749). Further: potency means the concentration at half of the fitted maximal effect.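 On activity, negative = inhibition: 0% = DMSO vehicle and full inhibition = artemisinin control.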 On all read-outs here: nearly all actives have a fitted effect of over 60% in size. The conditions noted are these: P. falciparum in erythrocytes, SYBR Green DNA, 72 h; for activity, negative = inhibition: at 28.7 µM (top of the series). The essentials:
(§1)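 SYBR Green fluorescence of parasite DNA, read after lysis and overnight dark incubation, measured growth over 72 h in erythrocyte culture at 0.3% parasitemia and 2.5% hematocrit. Data normalised to DMSO and 0.29 uM artemisinin, with plate-drift correction.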

The subject of a further assay is 3D7. The description is as above. The conditions noted are these: P. falciparum in erythrocytes, SYBR Green DNA, 72 h; series mostly up to 28.7 µM. The essentials: as §1
A further assay deals with 7G8. The description is as above. Conditions: P. falciparum in erythrocytes, SYBR Green DNA, 72 h; series mostly up to 28.7 µM. In a few lines:
as §1

Another assay relates to AA1029. Described as above. The conditions noted are these: P. falciparum in erythrocytes, SYBR Green DNA, 72 h; series mostly up to 28.7 µM. The essentials: as §1
The subject of a further assay is AS120. Described as above. The conditions noted are these: P. falciparum in erythrocytes, SYBR Green DNA, 72 h; series mostly up to 28.7 µM. The essentials:
as §1

A further assay deals with ATS189. The assay is described as above. Conditions: P. falciparum in erythrocytes, SYBR Green DNA, 72 h; series mostly up to 28.7 µM. The essentials: as §1
A further assay relates to ATS95. The assay is described as above. Conditions: P. falciparum in erythrocytes, SYBR Green DNA, 72 h; series mostly up to 28.7 µM. In a few lines:
as §1

Another assay concerns C2A. The assay is described as above. Conditions: P. falciparum in erythrocytes, SYBR Green DNA, 72 h; series mostly up to 28.7 µM. In a few lines:
as §1

The test system of another assay is CP185. The description is as above. The conditions noted are these: P. falciparum in erythrocytes, SYBR Green DNA, 72 h; series mostly up to 28.7 µM. In a few lines: as §1
Another assay deals with CP191. The description is as above. The conditions noted are these: P. falciparum in erythrocytes, SYBR Green DNA, 72 h; series mostly up to 28.7 µM. In a few lines: as §1
A further assay deals with CP192. The assay is described as above. Conditions: P. falciparum in erythrocytes, SYBR Green DNA, 72 h; series mostly up to 28.7 µM. The essentials:
as §1

The subject of a further assay is CP194. The assay is described as above. Conditions: P. falciparum in erythrocytes, SYBR Green DNA, 72 h; series mostly up to 28.7 µM. The essentials: as §1
For another assay, the system named is CP201. Described as above. The conditions noted are these: P. falciparum in erythrocytes, SYBR Green DNA, 72 h; series mostly up to 28.7 µM. The essentials: as §1
A further assay deals with CP203. The assay is described as above. The conditions noted are these: P. falciparum in erythrocytes, SYBR Green DNA, 72 h; series mostly up to 28.7 µM. In a few lines: as §1
In the next assay the test system is CP211. Described as above. Conditions: P. falciparum in erythrocytes, SYBR Green DNA, 72 h; series mostly up to 28.7 µM. The essentials:
as §1

A further assay concerns CP215. The description is as above. The conditions noted are these: P. falciparum in erythrocytes, SYBR Green DNA, 72 h; series mostly up to 28.7 µM. In a few lines:
as §1

The next assay concerns CP217. The description is as above. The conditions noted are these: P. falciparum in erythrocytes, SYBR Green DNA, 72 h; series mostly up to 28.7 µM. The essentials: as §1
The mark [3] stands for this setting: measured here: PEO1 parental Z-AUC.

Records with an inconclusive call do not appear. Activity calls are given as the source filed them. Unless noted, the call rests on the fitted dose curve; in most records, active means well fitted inhibition curve with a large enough effect; inconclusive means small, poorly fitted or top-dose-only effect; inactive means flat fitted curve, though single readings scatter.

Take `Nc1ncnc2c1ncn2[C@@H]1O[C@H](CO)[C@@H](O)[C@H]1O`: the Z-AUC was 0.682 (inactive) in assay [1], 0.71 in [1] (setting [3]) and 1.16 in assay [1] (measured here: PEO4 Z-AUC). The activity, negative = inhibition in assay [2] (parasite line A) is 7.65% (inactive); in [2] (parasite line B), 2.17% (inactive). Moreover, the Potency result in the assay on 3D7, in the assay on 7G8, in the assay with AA1029, in the assay on AS120, in the assay with ATS189 and in the assay with ATS95 was “inactive” in each case. The Potency result with C2A, in the assay on CP185, in the assay with CP191, with CP192, in the assay on CP194 and in the assay with CP201 was “inactive” throughout. Moreover, the Potency entry with CP203, in the assay with CP211, with CP215 and in the assay with CP217 was “inactive” throughout.
On to `C[C@H]1O[C@@H](n2cc(F)c(=O)[nH]c2=O)[C@H](O)[C@@H]1O`, for which the Z-AUC in assay [1] is 0.97 (inactive); in [1] (setting [3]) it was 1.13; in assay [1] (measured here: PEO4 Z-AUC), 1.52. Moreover, the activity, negative = inhibition in assay [2] (parasite line A) was 3.03% (inactive); in [2] (parasite line B) it was 4.84% (inactive). Also, the Potency entry in the assay on 3D7, in the assay on 7G8, with AA1029, in the assay on AS120, with ATS189 and in the assay with ATS95 was “inactive” throughout. Also, the Potency entry with C2A, with CP185, with CP191, with CP192, in the assay with CP194 and with CP201 was “inactive” each time. Further, the Potency entry with CP203, in the assay on CP211, in the assay with CP215 and in the assay on CP217 was “inactive” in each case.
In the case of `CCN(CC)CCNC(=O)c1cc(Cl)c(N)cc1OC`, the results for the activity, negative = inhibition in assay [2] (parasite line A) and in assay [2] (parasite line B) were 11.7% (inactive) and -3.16% (inactive), respectively. Further, the Potency result in the assay with 3D7, in the assay with 7G8, in the assay with AA1029, in the assay with AS120, in the assay on ATS189 and with ATS95 was “inactive” throughout. Besides, the Potency entry with C2A, in the assay with CP185, in the assay with CP191, in the assay on CP192, with CP194 and with CP201 was “inactive” in each case. Moreover, the Potency result with CP203, in the assay with CP211, with CP215 and with CP217 was “inactive” throughout.
For `O=C(O)COc1nn(Cc2ccccc2)c2ccccc12`, the activity, negative = inhibition in assay [2] (parasite line A) is 1.43% (inactive); in assay [2] (parasite line B), 10.4% (inactive). Moreover, the Potency result in the assay on 3D7, with 7G8, in the assay on AA1029, in the assay with AS120, in the assay with ATS189 and with ATS95 was “inactive” in each case. The Potency result in the assay with C2A, in the assay with CP185, in the assay on CP191, with CP192, with CP194 and with CP201 was “inactive” each time. Moreover, the Potency result in the assay on CP203, with CP211, in the assay with CP215 and in the assay with CP217 was “inactive” throughout.
Consider `COc1ccc2[nH]c(S(=O)Cc3ncc(C)c(OC)c3C)nc2n1` (configuration not stated), for which the Z-AUC was -1.06 (inactive) in assay [1], -0.26 in assay [1] (setting [3]) and 0.544 in [1] (measured here: PEO4 Z-AUC). The Potency in assay [2] (parasite line B) was 10 µM (active); in the assay on 3D7, 10 µM (active); in the assay with 7G8, 11.2 µM (active); with AS120, 8.91 µM (active). In addition, the Potency result in the assay with CP192, in the assay on CP194, in the assay on CP201, in the assay with CP211 and in the assay with CP215 was “inactive” in each case.
As to `CCN(CC)CCCC(C)Nc1c2ccc(Cl)cc2nc2ccc(OC)cc12` (configuration not stated), the Z-AUC is -0.243 (inactive) in assay [1], -1.15 in assay [1] (setting [3]) and -1.09 in assay [1] (measured here: PEO4 Z-AUC).
For `CN(N=O)C(=O)N[C@@H]1[C@@H](O)[C@H](O)[C@@H](CO)O[C@@H]1O` the same measures were 1.08 (inactive), 0.655 and 0.737.
Take `Cn1c(=O)c2c(ncn2CC2OCCO2)n(C)c1=O`: the Z-AUC in assay [1] is -0.883 (inactive); in assay [1] (setting [3]), -0.316; in assay [1] (measured here: PEO4 Z-AUC), 0.00528. Also, the activity, negative = inhibition in assay [2] (parasite line A) was -11.9% (inactive); in assay [2] (parasite line B), -9.38% (inactive). Also, the Potency entry with 3D7, in the assay on 7G8, with AA1029, in the assay with AS120, in the assay with ATS189 and with ATS95 was “inactive” each time. Also, the Potency entry with C2A, with CP185, in the assay with CP191, in the assay with CP192, in the assay on CP194 and in the assay with CP201 was “inactive” in each case. In addition, the Potency result with CP203, in the assay with CP211, in the assay on CP215 and with CP217 was “inactive” in each case.
